# Screening results (PubChem BioAssay)
# HT1080NT lethal = kills 2HG-producing HT-1080-NT fibrosarcoma cells | HT-1080-NT fibrosarcoma viability, CellTiter-Glo ATP luminescence, 48 h | Potency, µM (series often up to 46.1 µM), inactives show top-dose activity, negative = less viability, usual class: cytotoxic | 360,000 compounds, 1.6% hits | AID 686970;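 also: NT is the 2HG producing partner of a matched IDH1 knockdown line; 0% = DMSO-treated cells and -100% = media-only wells without cells; nearly all actives have a fitted effect of over 55% in size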
#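 HT-1080-NT; 750 cells/well; 5% FBS RPMI; 48 h compound, 37 degrees C; CellTiter-Glo luminescence; curve fitting and curve-class assignment.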
# KB-3-1 tox = kills parental KB-3-1 adenocarcinoma cells | KB-3-1 viability, CellTiter-Glo ATP luminescence, 72 h | Potency, µM (titrated, usually from 46.1 µM), usual class: cytotoxic | 400,000 compounds, 1.4% hits | AID 1347075; also: % is scaled to controls: 0 for no effect and ±100 for the full control effect; nearly all actives have a fitted effect of over 60% in size
#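 Using CellTiter-Glo luminescence, growth of non-resistant KB-3-1 adenocarcinoma cells is assessed 72 h after pin-tool compound addition at 37 °C. Normalized responses across the concentration series yield fitted curves.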
# MCF10A rerep = inducers of DNA re-replication in MCF 10A breast cells. MCF 10A DNA re-replication, Hoechst nuclear intensity, 48 h. Potency, µM (series often up to 46.1 µM), for inactives: at the top dose activity, positive = re-replication, usual class: activators. 350,000 compounds, 2.9% hits; also: % of control where 0% means no effect; nearly all actives have a fitted effect of over 50% in size
# SW480 rerep = induces DNA re-replication in SW480 colon adenocarcinoma cells; SW480 DNA re-replication, Hoechst DNA content imaging, 48 h; Potency, µM (doses to about 46.1 µM), for inactives: top-dose re-replication activation, most hits filed as activators; 340,000 compounds, 1.8% hits; AID 624297; also: % of control where 0% means no effect; nearly all actives have a fitted effect of over 55% in size
#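 Readout is total intensity of Hoechst-stained nuclei, excited at 405 nm and collected at 500-530 nm. Compound treatment lasted 48 hr at 37 C in 5% CO2 before staining.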
# HT1080 IDH1KD tx = kills HT-1080 cells with IDH1 knockdown | AID 686971 | 360,000 compounds, 2% hits | Potency, µM (highest dose often 46.1 µM), inactives show at the top dose activity, negative = toxicity, usual class: cytotoxic | HT-1080 IDH1 knockdown viability, ATP luminescence, 48 h;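 also: 0% = DMSO wells and -100% = cell-free medium wells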
#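 IDH1KD HT-1080 cells, 750/well, RPMI + 5% FBS; compound pinned after 2 h settling; 48 h, 37 °C; CellTiter-Glo luminescence; % activity normalised to DMSO and no-cell wells; curves fitted, classed by r2 and efficacy.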
# KB-V1 MDR tox = KB-V1 MDR subline cytotoxicity. KB-V1 MDR cells viability, CellTiter-Glo, 72 h. 400,000 compounds, 3.4% hits. AID 1347076. Potency, µM (series often up to 46.1 µM), actives largely listed as cytotoxic; also: % is scaled to controls: 0 for no effect and ±100 for the full control effect; nearly all actives have a fitted effect of over 60% in size
#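 Compound-treated KB-V1 multidrug-resistant cells, 72 h, 37 degrees C; viability by CellTiter-Glo. Fitted qHTS curves give the values.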
# Starred values were filed as active, the others as inactive; i = inactive; ? = inconclusive; / = no result given; ! = not active in a repeat; [ ] = remark or other dose. Sampled rows, rich in hits. Any-hit rate of the full collection: about 8%. Calls follow the shape of the dose curve; as a rule, active = well fitted curve in the direction sought with a large enough effect; inconclusive = small, poorly fitted or top-dose-only effect, or another doubt; inactive = no such curve, though single readings can be large; an effect the other way counts as inactive or inconclusive. Potency is read from the fitted curve at half-maximal effect.
SMILES,HT1080NT lethal,KB-3-1 tox,MCF10A rerep,SW480 rerep,HT1080 IDH1KD tx,KB-V1 MDR tox
CC(Sc1nnc(-c2ccco2)n1N)C(=O)NC1CCCCC1C (stereo not drawn),-7%,i,6%,-3%,-2%,i
Cc1ccnc(NC(=O)/C=C/c2cccs2)c1,?,?,?,?,?,12µM*
CCCCCCC[n+]1ccc(C)c2ccccc21,/,0.58µM*,/,/,/,i
CCNC(=O)CSc1nc2ccccc2c(=O)n1-c1cc(OC)ccc1OC,-4%,i,12%,-3%,-7%,18µM*
COc1ccc(N(C(=O)COc2ccccc2OC)S(=O)(=O)c2ccc(C)cc2)cc1,-16%,i,?,-5%,-18%,i
COc1cccc(NC(=O)Nc2ccc(C)c(Cl)c2)c1,-1%,i,?,-94%,-20%,i
Cc1c(Cl)cccc1N/C(SCC(=O)N1CCCCCC1)=C(/C#N)c1nc2ccccc2s1,1%,21µM*,?,15µM*,-26%,15µM*
CC(=O)c1cc(-c2ccccc2)n(CC(=O)Nc2cccc(C)c2C)c1C,-1%,i,-3%,-1%,1%,i
COc1ccc(NC(=O)c2ccc(CN3CCN(c4ccccc4)CC3)cc2)cc1OC,?,?,-2%,4%,?,16µM*
COc1ccc(OC)c(C(c2nnnn2C2CCCC2)N2CCc3ccccc3C2)c1 (stereo not drawn),-19%,?,-1%,-3%,-1%[9.24 µM],16µM*
CS(=O)(=O)c1ccc(-c2nnn(CC(=O)N3CCCCC3)n2)cc1,12%,i,3%,3%,6%,i
Cc1ccc(CN2CC(C(=O)Nc3ccc(C)c(S(=O)(=O)N4CCCCC4)c3)CC2=O)cc1 (stereo not drawn),-4%,16µM*,?,1%,-26%,21µM*
CCc1ccc2oc(C(=O)N3CCN(c4ccccc4OC)CC3)cc(=O)c2c1,?,18µM*,12µM*,?,13µM*,23µM*
CC1(C)Cc2c(sc3nnn(CC(=O)Nc4ccccc4)c(=O)c23)CO1,0%,i,2%,-16%,1%,i
CCCS(=O)(=O)NC(=O)C1(C)CCCN(C(=O)c2cncc(Br)c2)C1 (stereo not drawn),?,i,/,/,11%,i
COc1cc(C(=O)Nc2cccc(-c3nc4cc(C)ccc4o3)c2C)cc(OC)c1OC,-29%,i,7.3µM*,1%,?,i
CC(C)c1ccc(/C=C/C(=O)Nc2ccc(CN3CCOCC3)cc2)cc1,?,?,13µM*,?,?,16µM*
COc1ccc(CNc2nc3ccccc3n2CCN2CCCCC2)c(OC)c1,-13%,i,19%,0%,-25%,18µM*
CC(C)C[C@H](NC(=O)OC(C)(C)C)C(=O)N[C@@H](CO)[C@H](O)[C@@H]1C[C@@H]1C(=O)N1CCCC1,6%,i,-4%,3%,6%,i
O=C(NC1CCCC1)C(c1ccc(F)cc1)N(Cc1ccc(Cl)cc1)C(=O)CCl (stereo not drawn),-1%,?,11%,1%,-13%,16µM*
O=C1CCC[C@@H]2[C@H](Cc3ccccc3)[C@@H](O)C[C@@H]3CCN1[C@@H]32,14%,?,-45%,9%,-1%,15µM*!
CCCOc1ccccc1C1NC(=O)NC(C)=C1C(=O)OCCOC(C)C (stereo not drawn),0%,i,?,-2%,-4%,?
COC(=O)c1[nH]c2ccc(Br)cc2c1NC(=O)CN1CCN(C2CCCCC2)CC1,23µM*,?,?,?,18µM*,?
COc1ccc2oc(-c3ccccc3[N+](=O)[O-])cc(=O)c2c1,8.2µM*,?,6.5µM*,8.2µM*,6.5µM*,5.8µM*
O=C(/C=C/c1ccccc1)NCCSCc1ccccc1,13%,i,7%,-693%,10%,i
SMILES,HT1080NT lethal,KB-3-1 tox,MCF10A rerep,SW480 rerep,HT1080 IDH1KD tx,KB-V1 MDR tox
COc1cc2c3c(c1)-c1c(sn(-c4cc(OC)ccc4OC)c1=S)C(C)(C)N3C(=O)C2=O,8%,i,-1%,-10%,2%,i
O=C(NCc1ccccc1)NC1(C(=O)N2CCN(c3ncccn3)CC2)CCCCC1,1%,i,23µM*,4%[9.22 µM],0%,i
CC(NC(=O)CCC(=O)NC(C)c1ccccc1)c1ccccc1 (stereo not drawn),-22%,i,-3%,?,-2%,i
COc1ccccc1OCC(=O)Nc1cc(Cl)ccc1N1CCCCC1,-8%,i,?,12%,-6%,15µM*
COc1ccc(-c2noc(-c3ccccc3C(=O)Nc3cccnc3)n2)cc1OC,-2%,i,3%,-1%,1%,i
O=C(/C=C/c1cccc(F)c1)OCC(=O)c1ccc[nH]1,-1%[9.24 µM],i,-2%,12%,16%,i
CCN(CC)S(=O)(=O)c1cc(NC(=O)CCCOc2ccc(C(C)=O)cc2)ccc1C,-8%,?,16%,-2%,-16%,2.9µM*
COc1ccc(-n2cnnc2SCC(=O)c2cc(C)n(Cc3cccs3)c2C)cc1,-4%,i,?,-4%,1%,i
CC(CSc1nnnn1-c1ccccc1)Cn1c(N2CCCC2)nc2c1c(=O)[nH]c(=O)n2C (stereo not drawn),9%,i,-62%,-49%,0%,2.3µM*
COc1ccc(-c2nnc3ccc(SC)nn23)cc1,-3%,i,2%,-4%,?,15µM*
O=C(NNc1ccccc1F)C1CCC1,-17%,i,-8%,-5%[9.22 µM],-28%,?
COc1ccc(C)cc1NC(=O)c1nn(-c2ccccc2)cc1OC,15µM*,?,23µM*,22%,15µM*,?
COc1cccc(Nc2nc(C)nc3c2oc2ccccc23)c1,-10%,i,?,5%,?,i
CCOc1ccc(CCn2c(-c3ccco3)nc3ccccc3c2=O)cc1OCC,?,?,?,?,3.5µM*,7.3µM*
CCOC(=O)C1CCN(C(=O)Nc2ccc3nc(-c4ccco4)c(-c4ccco4)nc3c2)CC1,-3%,i,?,-6%,-3%,i
CC(=O)c1cccc(OCc2cc(C(=O)N(C)Cc3nccs3)no2)c1,10%,i,/,/,2%,i
